Assay results from PubChem BioAssay (NCI).
This is part of a sample that, as a whole, favours compounds with a hit. Of some 79,000 tested, about 15% had one in any assay. Unmarked numbers belong to inactive results. Active and inactive are the calls of the source. Cut-off read from the data, not from the text of the source: active = growth inhibition above about 70%; inactive = the rest.

What was measured:
[1] = NCI Yeast Anticancer Drug Screen. Data for the rad50 strain (AID 155);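 note: 0% = growth of vehicle-only cultures of the same strain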; settings: S. cerevisiae rad50 strain growth inhibition, hits give high values
Summary of the method: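 Inhibition values express reduced yeast growth in compound-treated cultures relative to vehicle-treated controls.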

[2] = NCI Yeast Anticancer Drug Screen. Data for the mec2-1 strain (AID 157); settings: S. cerevisiae mec2-1 strain, hits give high values
Summary of the method: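 Each compound was tested on mec2-1 yeast, a strain altered in DNA damage repair or cell cycle control. Growth inhibition is reported relative to vehicle.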

[3] = NCI Yeast Anticancer Drug Screen. Data for the sgs1 mgt1 strain (AID 161);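 note: 0% = growth of cultures given vehicle only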; settings: S. cerevisiae sgs1 mgt1 strain, hits give high values
Summary of the method: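 Test agents were incubated with a DNA-repair-mutant yeast strain. Growth was then read and compared against vehicle-treated controls.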

[4] = NCI Yeast Anticancer Drug Screen. Data for the cln2 rad14 strain (AID 165);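 note: 0% = growth equal to vehicle treated cultures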; settings: S. cerevisiae cln2 rad14 strain, hits give high values
Summary of the method: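 Test compounds were added to cln2 rad14 yeast cultures; inhibition of growth was then determined by comparison with vehicle treatment.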

[5] = NCI Yeast Anticancer Drug Screen. Data for the bub3 strain (AID 167); settings: S. cerevisiae bub3 mutant strain, hits give high values
Summary of the method: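 Steps: expose the mutant yeast strain to compound; grow alongside vehicle-treated cultures; measure growth; express inhibition against the vehicle cultures.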

[6] = NCI Yeast Anticancer Drug Screen. Data for the mlh1 rad18 strain (AID 175); settings: S. cerevisiae mlh1 rad18 strain growth inhibition, hits give high values
Summary of the method: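 Inhibition values reflect reduced growth of mutant yeast versus vehicle-treated controls following compound exposure; the mutations affect DNA damage repair.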

[7] = at 5.0 µM (retest, dose inferred, filed as 0.5)
[8] = at 50.0 µM (retest, dose inferred, filed as 5.0)

| SMILES | growth inhibition [1, 7] | growth inhibition [1, 8] | growth inhibition ([1]; at 50.0 µM) | growth inhibition [2, 7] | growth inhibition [2, 8] | growth inhibition ([2]; at 50.0 µM) | growth inhibition [3, 7] | growth inhibition [3, 8] | growth inhibition ([3]; at 50.0 µM) | growth inhibition [4, 7] | growth inhibition [4, 8] | growth inhibition ([4]; at 50.0 µM) | growth inhibition [5, 7] | growth inhibition [5, 8] | growth inhibition ([5]; at 50.0 µM) | growth inhibition [6, 7] | growth inhibition [6, 8] | growth inhibition ([6]; at 50.0 µM) |
| --- | --- | --- | --- | --- | --- | --- | --- | --- | --- | --- | --- | --- | --- | --- | --- | --- | --- | --- |
| CCc1cccc(C(C)(C)C)c1NC(=S)N/C=C(\C#N)C(=O)c1ccc2ccccc2c1 | -5% | 34% | 67.4% | -26% | 25% | 35.5% | -8% | 22% | 70.7% (active) | -18% | 8% | 29.3% | -17% | 18% | 63.9% | -6% | 38% | 65.2% |
| CN(C)CCCNc1c2ccccc2nc2ccc([N+](=O)[O-])cc12 | 16% | 80% (active) | 68.3% | 13% | 70% (active) | 25.6% | 21% | 80% (active) | 20.7% | 19% | 54% | 52.5% | 11% | 59% | 39.5% | 31% | 84% (active) | 29.2% |
| Cc1ccc(C2=Nc3c(c(C)nn3-c3ccccc3)N=C(C(=O)O)C2)cc1 | 1% | 78% (active) | 76.2% (active) | -23% | 87% (active) | 82.9% (active) | -3% | 62% | 88.4% (active) | -4% | 92% (active) | 87.5% (active) | 2% | 89% (active) | 83.4% (active) | -12% | 86% (active) | 59.3% |
| CC/C(=C\c1cccc(OC)c1)c1ccncc1 | 17% | 84% (active) | 94.7% (active) | 12% | 92% (active) | 94.2% (active) | 40% | 91% (active) | 95.3% (active) | 14% | 81% (active) | 90.3% (active) | 35% | 89% (active) | 94.8% (active) | 32% | 87% (active) | 93.9% (active) |
| CCCCNCCCNCCCNC(=O)c1csc(-c2csc(CCNC(=O)C(NC(=O)C(C)C(O)C(C)NC(=O)C(NC(=O)c3nc(C(CC(N)=O)NCC(N)C(N)=O)nc(N)c3C)C(OC3OC(CO)C(O)C(O)C3OC3OC(CO)C(O)C(OC(N)=O)C3O)c3cnc[nH]3)C(C)O)n2)n1 (stereo not given) | 97% (active) | 99% (active) | 93% (active) | 98% (active) | 99% (active) | 93.8% (active) | 96% (active) | 98% (active) | 94% (active) | 95% (active) | 94% (active) | 91.9% (active) | 97% (active) | 98% (active) | 93.9% (active) | 98% (active) | 99% (active) | 92.7% (active) |
| O=C(O)CCC12CCCCC1=NC1(CCCCC1)NC2=O (stereo not given) | 2% | 6% | 10.6% | -2% | -1% | 44.6% | 3% | 4% | 72.7% (active) | 4% | 3% | 18.1% | 1% | 2% | 67% | 1% | 7% | 55.6% |
| O=c1ccc2ccc(Cl)cc2[nH]1 | -9% | 1% | -27.9% | -5% | 16% | -5.9% | -5% | -8% | 8.05% | 17% | 17% | 50% | 4% | 1% | -10.3% | 9% | 20% | 4.8% |
| Oc1ccc(O)c2c(O)c3ccccc3c(O)c12 | 24% | 86% (active) | 76.7% (active) | 15% | 77% (active) | 50.4% | 10% | 85% (active) | 80.5% (active) | 15% | 58% | 30.9% | 3% | 82% (active) | 65.7% | 20% | 94% (active) | 78.9% (active) |
| COC(=O)c1c(C)cccc1C1CN=NC12Cc1ccccc1C2=O (stereo not given) | 24% | 32% | 3.9% | 16% | 12% | 6.25% | 23% | 38% | 32.9% | 24% | 16% | 30.8% | 25% | 30% | 19.6% | 23% | 29% | -32.9% |
| CCOc1ccccc1C(=O)OCc1ccccc1 | -7% | 8% | 10.1% | -9% | 4% | 0.65% | -1% | 19% | 18.9% | 23% | -22% | 15.2% | 4% | -20% | 6.2% | -19% | 21% | 1.55% |
